# In ChEMBL document CHEMBL3988442, “University of Dundee, Small-Polar-MMV Screening Library” (2021):
# Hit rate of the full screen: of about 66,000 compounds, about 960 (1.5%) showed an effect of 50% or more. The full list was thinned out, with strong results kept by preference.
# System: Trypanosoma brucei
# Assay: Trypanosoma brucei 72 hour study
# Type: functional, organism-based
# Design: scale not given: in the data most compounds retested in dose-response had high values
smiles,measurement,setting,value
O=C(C1CCCN(C2CCOCC2)C1)N1Cc2ccccc2C1 (stereo not drawn),Percent Effect,"30 µM, 30.03 µM",-36.54%
O=C(CN1CCSC2(CCCCC2)C1)NCC(F)(F)F,Percent Effect,"30.3 µM, […]",27.46%
CC(C)(C)C(O)CN1CCN(CC(=O)NCC(F)(F)F)CC1 (stereo not drawn),Percent Effect,"30 µM, 30.03 µM",-50.05%
O=C(CN1CCC2(CCCCC2)C1)NCC(F)(F)F,Percent Effect,"30.3 µM, […]",100.3%
CCNC(=O)[C@@H]1C[C@H](N)CN1C(=O)c1c[nH]c2ccccc12,Percent Effect,"30.3 µM, […]",-39.66%
Cc1cc2c(cc1Cl)C=CC1(CCN(CC(=O)N3CCOCC3)CC1)O2,Percent Effect,"30.3 µM, […]",-3.407%
Cc1cc2c(cc1Cl)C=CC1(CCN(CC(=O)N3CCCC3)CC1)O2,Percent Effect,"30.3 µM, […]",-16.81%
CCN(CC)C(=O)CN1CCC2(C=Cc3cc(Cl)c(C)cc3O2)CC1,Percent Effect,"30.3 µM, […]",99.22%
CNC(=O)N1C[C@H]2C[C@H](C(=O)NCc3cccnc3)[C@@H](C1)O2.O=C(O)C(F)(F)F,Percent Effect,"30 µM, 30.03 µM",41.37%
Cc1noc(C)c1C(=O)N1CCC(c2[nH]ncc2S(C)(=O)=O)C1 (stereo not drawn),Percent Effect,"30.3 µM, […]",-19.64%
CN(CC1CCOCC1)C(C(=O)O)c1cccc(F)c1F (stereo not drawn),Percent Effect,"30 µM, 30.03 µM",-18.13%
Clc1ccccc1CCN1CCN(c2ccc3nncn3n2)CC1,Percent Effect,10 µM,55.98%
c1ccc(CCCN2CCN(c3ccc4nncn4n3)CC2)cc1,Percent Effect,10 µM,-24.8%
c1ccc(CCN2CCN(c3ccc4nncn4n3)CC2)nc1,Percent Effect,"30 µM, 30.03 µM",14.18%
FC(F)(F)COCCN1CCN(c2ccc3nncn3n2)CC1,Percent Effect,"30 µM, 30.03 µM",29.6%
c1ccc(CCN2CCN(c3ccc4nncn4n3)CC2)cc1,Percent Effect,10 µM,-2.806%
c1ccc(OCCCN2CCN(c3ccc4nncn4n3)CC2)cc1,Percent Effect,"30 µM, 30.03 µM",53.47%
COCCN1CCC2(CC1)CC(NC(=O)CN(C)C)c1ccccc1O2.O=C(O)C(F)(F)F.O=C(O)C(F)(F)F (stereo not drawn),Percent Effect,"30.3 µM, […]",-3.899%
CNC(=O)[C@H]1C[C@@H]2CN(C(=O)c3ccncc3)C[C@@H]2N1S(C)(=O)=O.O=C(O)C(F)(F)F,Percent Effect,"30.3 µM, […]",-12.29%
Cc1cnc(N2CCc3cc(C(=O)O)c(N(C)C)nc3CC2)nc1.O=C(O)C(F)(F)F,Percent Effect,"30.3 µM, […]",-16.6%
O=C(NCC1CCN(CCc2ccccc2)C1)c1cc(Cl)c[nH]1 (stereo not drawn),Percent Effect,"30 µM, 30.03 µM",-9.095%
CCC(=O)N1CCN(c2ccc(C(=O)OC)cc2)CC1C (stereo not drawn),Percent Effect,"30 µM, 30.03 µM",6.915%
COC(=O)c1ccc(N2CCN(C(=O)c3ccncc3)C(C)C2)cc1 (stereo not drawn),Percent Effect,"30 µM, 30.03 µM",41.83%
COC(=O)c1ccc(N2CCN(C(=O)c3ccco3)C(C)C2)cc1 (stereo not drawn),Percent Effect,"30.3 µM, […]",90.39%
COC(=O)c1ccc(N2CCN(C(=O)C3CCC3)C(C)C2)cc1 (stereo not drawn),Percent Effect,"30 µM, 30.03 µM",50.56%
COC(=O)c1ccc(N2CCN(C(=O)c3cc(C)no3)C(C)C2)cc1 (stereo not drawn),Percent Effect,"30.3 µM, […]",29.28%
COC(=O)c1ccc(N2CCN(C(=O)C3CC3)C(C)C2)cc1 (stereo not drawn),Percent Effect,"30 µM, 30.03 µM",-2.442%
Cl.Nc1nc(Nc2ccccc2)cc(N2CCNCC2)n1,Percent Effect,"30.3 µM, […]",-11.41%
same,Percent Effect,"10 mM, 10 mM as filed; unlikely as a test dose",-70.99%
Cn1cccc1C(=O)N1CCN(CC2CC2)c2ncccc2C1,Percent Effect,"30 µM, 30.03 µM",57.2%
O=C(c1cccs1)N1CCN(CC2CC2)c2ncccc2C1,Percent Effect,"30 µM, 30.03 µM",-33.24%
CN1CCN(C(=O)c2cccn2C)Cc2cccnc21,Percent Effect,"30.3 µM, […]",-5.91%
Cc1nc(C(=O)NS(=O)(=O)c2cccc(C#N)c2)cs1,Percent Effect,"30.3 µM, […]",2.101%
COCC1c2c(cnn2CC2CC2)CCN1Cc1ccc(C)o1.O=C(O)C(F)(F)F.O=C(O)C(F)(F)F (stereo not drawn),Percent Effect,"30.3 µM, […]",-1.349%
O=C(NCC1CCCN(C(=O)NCCc2ccccc2)C1)c1ccco1 (stereo not drawn),Percent Effect,"30.3 µM, […]",15.56%
O=C(NCc1nn(-c2ccccc2)c2c1CCC2)N1CCCC(O)C1 (stereo not drawn),Percent Effect,10 µM,-55.19%
O=C(NCCc1ccn(-c2ccccc2)n1)N1CCCC(O)C1 (stereo not drawn),Percent Effect,10 µM,103.1%
COc1ccccc1CNC(=O)N1CCCC(CO)C1 (stereo not drawn),Percent Effect,"30 µM, 30.03 µM",-45.66%
CCOC1CCN(C(=O)NCCc2ccn(-c3ccccc3)n2)CC1,Percent Effect,10 µM,-34.62%
CCOC1CCCN(C(=O)NCCc2ccn(-c3ccccc3)n2)C1 (stereo not drawn),Percent Effect,"30 µM, 30.03 µM",99.66%
CCOC1CCCN(C(=O)c2nn(-c3ccccc3F)cc2O)C1 (stereo not drawn),Percent Effect,"30.3 µM, […]",-12.09%
O=C(NCCC1Cc2ccccc2C1)N1CCCC(O)C1 (stereo not drawn),Percent Effect,"30.3 µM, […]",-66.43%
O=C(NCCc1ccn(-c2ccccc2)n1)N1CCCC(CO)C1 (stereo not drawn),Percent Effect,10 µM,104%
CSc1ccccc1C(=O)N1C[C@H]2CC[C@@H]1CN(C(=O)N(C)C)C2,Percent Effect,"30 µM, 30.03 µM",-19.87%
O=C(O)C(F)(F)F.O=C([C@H]1CC[C@@H]2[C@@H](CCN2C2CCCC2)O1)N1CCOCC1,Percent Effect,"30.3 µM, […]",3.599%
Cc1ccc(CN2CCC3(CCC3NC(=O)c3ccn(C)c3)CC2)s1.O=C(O)C(F)(F)F (stereo not drawn),Percent Effect,"30 µM, 30.03 µM",-8.436%
COc1c(CNCCNC(=O)c2ccccc2)c(C)nn1C.Cl,Percent Effect,"30.3 µM, […]",-11.06%
CCN(C)S(=O)(=O)NCC(O)c1c(Cl)cccc1Cl (stereo not drawn),Percent Effect,"30 µM, 30.03 µM",-61.52%
Cc1ccccc1N1CCN(C(=O)c2cscn2)C(C)C1 (stereo not drawn),Percent Effect,"30.3 µM, […]",-44.71%
Cc1ccccc1N1CCN(C(=O)c2ccc[nH]2)C(C)C1 (stereo not drawn),Percent Effect,"30 µM, 30.03 µM",53.58%
CSc1ncc(C(=O)N2CCN(c3ccccc3C)CC2C)cn1 (stereo not drawn),Percent Effect,"30.3 µM, […]",-20.66%
CNc1cc(C(=O)NCCC2=CSC3=NCCCN23)ccn1,Percent Effect,"30.3 µM, […]",4.45%
Cc1cc(C)n(CC2CCCCN2C(=O)c2ccc3c(c2)COC3)n1 (stereo not drawn),Percent Effect,10 µM,-3.538%
same,Percent Effect,"30.3 µM, […]",12.9%
O=C(CN1CCC(c2cc(=O)n3c(n2)CCCCC3)C1)N1CCCCC1.O=C(O)CC(O)(CC(=O)O)C(=O)O (stereo not drawn),Percent Effect,"30.3 µM, […]",-90.53%
CCC(Nc1nnnn1-c1ccccc1)C(=O)NC1CCSCC1 (stereo not drawn),Percent Effect,"30 µM, 30.03 µM",-25.42%
CC(=O)NC1CC(C)(C)Cc2c1cnn2-c1cccc(F)c1 (stereo not drawn),Percent Effect,"30 µM, 30.03 µM",-59.29%
CC1(C)Cc2c(cnn2-c2cccc(F)c2)C(NC2CCSCC2)C1 (stereo not drawn),Percent Effect,"30 µM, 30.03 µM",99.5%
CC1(C)Cc2c(cnn2-c2ccccc2)C(NC2CCSCC2)C1 (stereo not drawn),Percent Effect,"30 µM, 30.03 µM",82.22%
CS(=O)(=O)NC(=O)c1nnn(-c2cccc(F)c2)c1C1CC1,Percent Effect,"30.3 µM, […]",-19.55%
Cc1nn(-c2ccccc2)c(C)c1CNC(=O)NC1CC1,Percent Effect,"30 µM, 30.03 µM",-13.2%
O=C(O)C(F)(F)F.O=C(O)C(F)(F)F.c1ccc(CN2CC[C@@H]3O[C@@H](COCC4CCOCC4)CC[C@@H]32)nc1,Percent Effect,"30 µM, 30.03 µM",11.6%
Nc1ccnc(N2C[C@@H]3CC[C@H](C2)N(CC2CCC2)C3=O)n1,Percent Effect,"30 µM, 30.03 µM",-6.843%
COc1ncccc1CN1CC[C@]2(C[C@@H](OCc3ccccn3)CO2)C1.O=C(O)C(F)(F)F.O=C(O)C(F)(F)F.O=C(O)C(F)(F)F,Percent Effect,"30 µM, 30.03 µM",2.267%
CCSc1ccc(C(=O)N2CC[C@](O)(CC)[C@H](O)C2)s1,Percent Effect,"30.3 µM, […]",-1.451%
OC1(CN2CCC(Oc3cccc(C(F)(F)F)c3)CC2)CNCCOC1 (stereo not drawn),Percent Effect,"30 µM, 30.03 µM",-13.41%
O=C(c1cccnc1)N1CCC(Oc2cccc(C(F)(F)F)c2)CC1,Percent Effect,"30.3 µM, […]",6.021%
CC(C)Nc1cc(-c2c[nH]nc2C2CCN(C(=O)C3CCC3)C2)ccn1 (stereo not drawn),Percent Effect,"30.3 µM, […]",100.4%
CC(C)CNc1cc(-c2c[nH]nc2C2CCN(C(=O)C3CC3)C2)ccn1 (stereo not drawn),Percent Effect,"30.3 µM, […]",100.1%
Fc1cccc(N2CCCC3(CN(Cc4ccccn4)CCO3)C2)c1.O=C(O)C(F)(F)F.O=C(O)C(F)(F)F.O=C(O)C(F)(F)F (stereo not drawn),Percent Effect,"30.3 µM, […]",1.036%
CCc1ccc(CN2C[C@@H]3COC[C@H](NS(C)(=O)=O)[C@@H]3C2)o1.O=C(O)C(F)(F)F,Percent Effect,"30.3 µM, […]",-9.462%
CC(C)C(=O)N1CC[C@H]2N(C)CC[C@@]2(C(=O)Nc2cccnc2)CC1.O=C(O)C(F)(F)F.O=C(O)C(F)(F)F,Percent Effect,"30.3 µM, […]",-93.75%
CCN1CCCC(O)(c2nc(C)c(CCOc3ccc(F)cc3)s2)CC1 (stereo not drawn),Percent Effect,"30.3 µM, […]",-11.99%
CN(C)C(=O)COC[C@]12COC[C@H]1CN(Cc1ccccc1)C2.O=C(O)C(F)(F)F,Percent Effect,"30.3 µM, […]",-79.79%
CCn1cc2c(n1)CN(Cc1ccncc1)CC2COCC1CC1.O=C(O)C(F)(F)F.O=C(O)C(F)(F)F (stereo not drawn),Percent Effect,"30 µM, 30.03 µM",16.48%
CCC(CC)C(CNC(=O)Nc1cnn(CCOC)c1)N(C)C (stereo not drawn),Percent Effect,"30.3 µM, […]",100.4%
COCCN1CCC(CNC(=O)Nc2ccc(-c3ccccc3)cc2)C1 (stereo not drawn),Percent Effect,"30.3 µM, […]",100.6%
CC(C)NC(=O)N1CC(=O)c2sc(NC3CCCCC3)nc2C1,Percent Effect,"30.3 µM, […]",-21.05%
COc1ccc(C)cc1CN(Cc1ncc(C)o1)C1CCN(C)C1 (stereo not drawn),Percent Effect,"30 µM, 30.03 µM",-50.91%
CN1C[C@@H]2CC[C@H](CC1=O)N2C(=O)c1ccc(-c2ccccc2)[nH]c1=O,Percent Effect,"30.3 µM, […]",2.014%
Cc1cc(C(=O)N2CC[C@@H](N(C)C)[C@@H]2Cc2ccccc2)no1.O=C(O)C(F)(F)F,Percent Effect,"30.3 µM, […]",3.974%
O=C(O)C(F)(F)F.c1cnc(NC2COC3(CCN(Cc4nccs4)CC3)C2)cn1 (stereo not drawn),Percent Effect,"30.3 µM, […]",-510.2%
CCN(CC)S(=O)(=O)c1ccc(CCC(=O)NCc2cc(C)on2)cc1,Percent Effect,"30.3 µM, […]",-181.3%
O=C(Cc1ccccn1)N1CCC2(CC1)CC(Oc1ccccn1)CO2.O=C(O)C(F)(F)F.O=C(O)C(F)(F)F (stereo not drawn),Percent Effect,"30 µM, 30.03 µM",23.31%
CCCc1noc(CS(=O)(=O)c2cccc(OC)c2)n1,Percent Effect,"30.3 µM, […]",58.74%
O=C(c1ccncc1)N1CCC(Oc2cccc(C(F)(F)F)c2)CC1,Percent Effect,"30.3 µM, […]",37.18%
OC1(CN2CCC(Oc3cccc(C(F)(F)F)c3)CC2)CCNC1 (stereo not drawn),Percent Effect,"30 µM, 30.03 µM",92%
Cc1nc(CN2CCCC(CCc3cccc(C(F)(F)F)c3)C2)co1 (stereo not drawn),Percent Effect,"30.3 µM, […]",40.44%
Cc1ccc(C(=O)N2CCOCC2C(N)=O)c(F)c1 (stereo not drawn),Percent Effect,"30 µM, 30.03 µM",-8.01%
COCC(=O)N1CCN(Cc2cc(-c3ccncc3)nn2C)CC1,Percent Effect,"30.3 µM, […]",-0.9188%
CCCNC(=O)c1cc2c(c3ccccc3n2C)n1C(=O)N(C)C,Percent Effect,"30.3 µM, […]",27.2%
CCn1ncc(-c2cc(C(F)(F)F)nc(N3CCC(N)CC3)n2)c1C,Percent Effect,"30.3 µM, […]",100.2%
CC[C@@H](CO)Nc1nccc(-c2c[nH]c3cc(C(=O)OC)ccc23)n1,Percent Effect,"30.3 µM, […]",72.65%
